Measured values as given in PubChem BioAssay (NCI).
This is part of a sample that, as a whole, favours compounds with a hit. Of some 79,000 tested, about 15% had one in any assay. Unmarked numbers belong to inactive results. The source made the active and inactive calls. Rule as the data show it: active = growth inhibition above about 70%; inactive = the rest.

What was measured:
[1] = NCI Yeast Anticancer Drug Screen. Data for the wt2 strain (AID 169);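 also: 0% = growth of vehicle-treated yeast cultures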; settings: S. cerevisiae wt2 strain growth inhibition, hits give high values
How it was run: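 The panel's yeast strains carry defined changes in DNA repair or cell cycle genes. Each strain is grown with compound, and growth loss is scored relative to vehicle.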

[2] = NCI Yeast Anticancer Drug Screen. Data for the mlh1 strain (AID 171);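 also: 0% = growth of vehicle-treated control cultures of the same strain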; settings: S. cerevisiae mlh1 strain growth inhibition, hits give high values
How it was run: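 Inhibition values reflect reduced yeast growth in the presence of compound, referenced to vehicle controls, using a strain chosen for its alteration in DNA repair or cell cycle control.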

[3] = NCI Yeast Anticancer Drug Screen. Data for the sgs1 strain (AID 173);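 also: 0% = growth of vehicle-only control cultures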; settings: S. cerevisiae sgs1 mutant, hits give high values
How it was run: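 Vehicle-treated cultures served as reference for growth inhibition of a yeast strain altered in DNA damage repair or cell cycle control after compound exposure.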

[4] = NCI Yeast Anticancer Drug Screen. Data for the mlh1 rad18 strain (AID 175); settings: S. cerevisiae mlh1 rad18 strain growth inhibition, hits give high values
How it was run: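 Inhibition values reflect reduced growth of mutant yeast versus vehicle-treated controls following compound exposure; the mutations affect DNA damage repair.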

[5] = NCI Yeast Anticancer Drug Screen. Data for the rad18 strain (AID 177); settings: S. cerevisiae rad18 mutant growth inhibition, hits give high values
How it was run: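 Steps: expose repair-mutant yeast to compound; measure growth; express as inhibition relative to vehicle control.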

[6] = NCI Yeast Anticancer Drug Screen. Data for the rad52 strain (AID 147);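 also: 0% = growth of vehicle-treated control cultures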; settings: S. cerevisiae rad52 mutant growth inhibition, hits give high values
How it was run: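 Inhibition of yeast growth, referenced to vehicle controls, was the measured output for a strain with defective DNA damage repair.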

[7] = NCI Yeast Anticancer Drug Screen. Data for the wt1 strain (AID 149);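 also: 0% = growth of vehicle-treated wt1 cultures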; settings: S. cerevisiae wt1 strain (SPY 50644) growth inhibition, hits give high values
How it was run: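 wt1 yeast, compound-treated; % growth inhibition vs vehicle control.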

[8] = NCI Yeast Anticancer Drug Screen. Data for the rad50EPP+ strain (AID 151);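 also: 0% = growth of vehicle-treated control cultures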; settings: S. cerevisiae rad50 mutant strain, hits give high values
How it was run: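 Genetically defined yeast (rad50EPP+, DNA damage repair alteration) is grown with compound, and inhibition of growth is expressed relative to vehicle-treated controls.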

[9] = NCI Yeast Anticancer Drug Screen. Data for the mgt1 strain (AID 153); settings: S. cerevisiae mgt1 mutant growth inhibition, hits give high values
How it was run: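 In the mgt1 strain, test compounds were added and growth inhibition was determined relative to vehicle-treated controls.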

[10] = NCI Yeast Anticancer Drug Screen. Data for the rad50 strain (AID 155);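 also: 0% = growth of vehicle-only cultures of the same strain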; settings: S. cerevisiae rad50 strain growth inhibition, hits give high values
How it was run: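 Genetically altered yeast (DNA repair pathway); compound treatment; growth inhibition vs vehicle ctrl.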

[11] = NCI Yeast Anticancer Drug Screen. Data for the mec2-1 strain (AID 157); settings: S. cerevisiae mec2-1 strain, hits give high values
How it was run: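 Each compound was tested on mec2-1 yeast, a strain altered in DNA damage repair or cell cycle control. Growth inhibition is reported relative to vehicle.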

[12] = NCI Yeast Anticancer Drug Screen. Data for the rad14 strain (AID 159);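 also: 0% = growth of vehicle-treated control cultures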; settings: S. cerevisiae rad14 strain growth inhibition, hits give high values
How it was run: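 Test compounds were applied to a repair-deficient yeast strain. Its growth was then compared with that of cultures given vehicle alone, and inhibition was expressed relative to those controls.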

[13] = NCI Yeast Anticancer Drug Screen. Data for the sgs1 mgt1 strain (AID 161);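 also: 0% = growth of cultures given vehicle only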; settings: S. cerevisiae sgs1 mgt1 strain, hits give high values
How it was run: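 Genetically altered yeast, compound exposure, growth inhibition relative to vehicle.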

[14] = NCI Yeast Anticancer Drug Screen. Data for the CLN2oe strain (AID 163);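 also: 0% = growth of vehicle-only control cultures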; settings: S. cerevisiae CLN2oe strain, hits give high values
How it was run: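 First, the altered yeast strain was treated with each compound; second, its growth was measured; finally, inhibition was derived by comparison with vehicle controls.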

[15] = NCI Yeast Anticancer Drug Screen. Data for the cln2 rad14 strain (AID 165);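 also: 0% = growth equal to vehicle treated cultures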; settings: S. cerevisiae cln2 rad14 strain, hits give high values
How it was run: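 Test compounds were added to cln2 rad14 yeast cultures; inhibition of growth was then determined by comparison with vehicle treatment.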

[16] = NCI Yeast Anticancer Drug Screen. Data for the bub3 strain (AID 167); settings: S. cerevisiae bub3 mutant strain, hits give high values
How it was run: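 Yeast carrying a defined mutation is treated with each compound, and growth is compared with that of vehicle-exposed cells to give inhibition.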

[17] = at 5.0 µM (retest, dose inferred, filed as 0.5)
[18] = at 50.0 µM (retest, dose inferred, filed as 5.0)

Compound `O=C1C(=O)c2ccccc2C(O)=C1C(C1=C(O)c2ccccc2C(=O)C1=O)c1ccc(Cl)cc1` has a growth inhibition ([1]; at 1.2 µM) of 4%, a growth inhibition ([1]; at 3.7 µM) of 15% and a growth inhibition ([1]; at 11.0 µM) of 50%. It also gave a growth inhibition ([1]; at 33.0 µM) of 54%, a growth inhibition ([1]; at 100.0 µM) of 46% and a growth inhibition ([2]; at 1.2 µM) of 6%. The growth inhibition ([2]; at 3.7 µM) was 13%, the growth inhibition ([2]; at 11.0 µM) was 58% and the growth inhibition ([2]; at 33.0 µM) was 62%. It also gave a growth inhibition ([2]; at 100.0 µM) of 56%, a growth inhibition ([3]; at 1.2 µM) of 16% and a growth inhibition ([3]; at 3.7 µM) of 39%. The growth inhibition ([3]; at 11.0 µM) was 74% (active), the growth inhibition ([3]; at 33.0 µM) was 72% (active) and the growth inhibition ([3]; at 100.0 µM) was 63%. For the same compound, the growth inhibition [4, 17] was -5%, the growth inhibition [4, 18] was 42% and the growth inhibition ([4]; at 50.0 µM) was 86.2% (active). The growth inhibition ([5]; at 1.2 µM) was 23%, the growth inhibition ([5]; at 3.7 µM) was 38% and the growth inhibition ([5]; at 11.0 µM) was 70% (active). It also gave a growth inhibition ([5]; at 33.0 µM) of 64% and a growth inhibition ([5]; at 100.0 µM) of 49%.
In the case of `CC1=NOC(=O)/C1=C/c1ccc2c(c1)OCO2`, the growth inhibition ([6]; at 1.2 µM) is reported as 0%, the growth inhibition ([6]; at 3.7 µM) is reported as 4% and the growth inhibition ([6]; at 11.0 µM) is reported as 17%. The growth inhibition ([6]; at 33.0 µM) was 32%, the growth inhibition ([6]; at 100.0 µM) was 39% and the growth inhibition ([7]; at 1.2 µM) was 5%. It also gave a growth inhibition ([7]; at 3.7 µM) of 0%, a growth inhibition ([7]; at 11.0 µM) of 2% and a growth inhibition ([7]; at 33.0 µM) of 6%. For the same compound, the growth inhibition ([7]; at 100.0 µM) was 13%, the growth inhibition ([8]; at 1.2 µM) was 6% and the growth inhibition ([8]; at 3.7 µM) was 5%. For the same compound, the growth inhibition ([8]; at 11.0 µM) was 41%, the growth inhibition ([8]; at 33.0 µM) was 47% and the growth inhibition ([8]; at 100.0 µM) was 87% (active). The growth inhibition ([9]; at 1.2 µM) was -4%, the growth inhibition ([9]; at 3.7 µM) was 1% and the growth inhibition ([9]; at 11.0 µM) was 1%. For the same compound, the growth inhibition ([9]; at 33.0 µM) was -10%, the growth inhibition ([9]; at 100.0 µM) was 9% and the growth inhibition ([10]; at 1.2 µM) was 1%. For the same compound, the growth inhibition ([10]; at 3.7 µM) was 3%, the growth inhibition [10, 17] was 0% and the growth inhibition ([10]; at 11.0 µM) was 26%. The growth inhibition ([10]; at 33.0 µM) was 49%, the growth inhibition [10, 18] was 24% and the growth inhibition ([10]; at 50.0 µM) was 82.2% (active). The growth inhibition ([10]; at 100.0 µM) was 59%, the growth inhibition ([11]; at 1.2 µM) was 0% and the growth inhibition ([11]; at 3.7 µM) was -1%. It also gave a growth inhibition [11, 17] of 13%, a growth inhibition ([11]; at 11.0 µM) of 10% and a growth inhibition ([11]; at 33.0 µM) of 12%. For the same compound, the growth inhibition [11, 18] was 83% (active), the growth inhibition ([11]; at 50.0 µM) was 78.6% (active) and the growth inhibition ([11]; at 100.0 µM) was 28%. For the same compound, the growth inhibition ([12]; at 1.2 µM) was 2%, the growth inhibition ([12]; at 3.7 µM) was 2% and the growth inhibition ([12]; at 11.0 µM) was 7%. The growth inhibition ([12]; at 33.0 µM) was 11%, the growth inhibition ([12]; at 100.0 µM) was 29% and the growth inhibition [13, 17] was 23%. For the same compound, the growth inhibition [13, 18] was 58%, the growth inhibition ([13]; at 50.0 µM) was 65.5% and the growth inhibition ([14]; at 1.2 µM) was -5%. The growth inhibition ([14]; at 3.7 µM) was 3%, the growth inhibition ([14]; at 11.0 µM) was 9% and the growth inhibition ([14]; at 33.0 µM) was 15%. The growth inhibition ([14]; at 100.0 µM) was 9%, the growth inhibition [15, 17] was 2% and the growth inhibition [15, 18] was 51%. The growth inhibition ([15]; at 50.0 µM) was 20.4%, the growth inhibition ([16]; at 1.2 µM) was -5% and the growth inhibition ([16]; at 3.7 µM) was -1%. The growth inhibition [16, 17] was 19%, the growth inhibition ([16]; at 11.0 µM) was 3% and the growth inhibition ([16]; at 33.0 µM) was 3%. The growth inhibition [16, 18] was 30%, the growth inhibition ([16]; at 50.0 µM) was 70.5% (active) and the growth inhibition ([16]; at 100.0 µM) was 18%. For the same compound, the growth inhibition ([1]; at 1.2 µM) was 2%, the growth inhibition ([1]; at 3.7 µM) was 0% and the growth inhibition ([1]; at 11.0 µM) was 8%. For the same compound, the growth inhibition ([1]; at 33.0 µM) was 12%, the growth inhibition ([1]; at 100.0 µM) was 13% and the growth inhibition ([2]; at 1.2 µM) was 3%. The growth inhibition ([2]; at 3.7 µM) was 1%, the growth inhibition ([2]; at 11.0 µM) was 6% and the growth inhibition ([2]; at 33.0 µM) was 20%. For the same compound, the growth inhibition ([2]; at 100.0 µM) was 26%, the growth inhibition ([3]; at 1.2 µM) was 1% and the growth inhibition ([3]; at 3.7 µM) was 1%. The growth inhibition ([3]; at 11.0 µM) was 10%, the growth inhibition ([3]; at 33.0 µM) was 19% and the growth inhibition ([3]; at 100.0 µM) was 23%. The growth inhibition [4, 17] was 23%, the growth inhibition [4, 18] was 81% (active) and the growth inhibition ([4]; at 50.0 µM) was 48.6%. The growth inhibition ([5]; at 1.2 µM) was 2%, the growth inhibition ([5]; at 3.7 µM) was -12% and the growth inhibition ([5]; at 11.0 µM) was 10%. For the same compound, the growth inhibition ([5]; at 33.0 µM) was 36% and the growth inhibition ([5]; at 100.0 µM) was 61%.
